# Measured values reported in PubChem BioAssay AID2530 (National Center for Advancing Translational Sciences (NCATS), 2010).
# Results filed as inconclusive are left out. Where a call stands in place of a potency, no number is given. Activity calls are given as the source filed them. Calls follow the shape of the dose curve; as a rule, active = well fitted inhibition curve with a large enough effect; inconclusive = small, poorly fitted or top-dose-only effect; inactive = flat fitted curve, though single readings scatter.
# Molecular target: Luciferin 4-monooxygenase (Photuris pensylvanica) (UniProt Q27757)
# Assay: Secondary Assay for Luciferase (Kinase-Glo TM) Inhibition Counterscreen
# Settings: Kinase-Glo luciferase enzyme, luminescence; series mostly up to 58.1 µM
# Procedure: NIH Chemical Genomics Center [NCGC] Malcolm Walkinshaw, Hugh Morgan, Linda Gilmore University of Edinburgh, UK MLPCN Grant: 1 R03 MH085697-01 NCGC Assay Overview: Luciferase (Kinase-Glo, Promega Corporation) was assayed for its ability to generate light using ATP and luciferin as substrates. The ATP concentration in the assay (10 uM) was within the linear range of enzyme activity for the assay conditions used. This assay was used as an counter screen for human pyruvate kinase M2 isoform.
# NCGC Assay Protocol Summary: Four uL of substrate mix (final concentration, 50 mM imidazole pH 7.2, 50 mM KCl, 7 mM MgCl2, 10 uM ATP, 0.01% Tween 20, 0.05% BSA) was dispensed into white 1536 well plates. Twenty-three nL of compound was delivered by a pin tool and 2 uL of luciferase detection mix (Kinase-Glo, Promega)) was added. Following 8-minute incubation at ambient temperature, luminescence was measured by a ViewLux (Perkin Elmer) at 5 seconds exposure/plate. Data were normalized to the controls for basal activity (DMSO only) and 100% inhibition (40 uM SIB 1757) and curve fitting was performed using Hill equation.
# Potency is read from the fitted curve at half-maximal effect.
row,Structure (SMILES),Potency
1,CN(C)c1cccc(S(=O)(=O)N2CCN(S(=O)(=O)c3ccc4c(c3)OCCO4)CC2)c1,inactive
2,O=C1c2ccccc2C(=O)N1c1ccc(Cl)cc1,inactive
3,Cc1ccc(NS(=O)(=O)c2cc3c(cc2-c2cn[nH]c2)NC(=O)CO3)cc1C,inactive
4,COc1ccc(-c2cn3ccc(C)cc3n2)cc1,8.19 µM (active)
5,O=C1NS(=O)(=O)c2ccccc21,inactive
6,COc1ccc(S(=O)(=O)Nc2ccc(C)c(C)c2)cc1,inactive
7,O=C1c2ccccc2C(=O)N1c1ncccc1O,inactive
8,CC(=O)N1CCCc2cc(S(=O)(=O)Nc3ccc(C)c(C)c3)ccc21,inactive
9,COc1ccccc1OC1=NS(=O)(=O)c2ccccc21,inactive
10,CN=c1nc(-c2ccccc2)n(-c2ccccc2)s1,inactive
11,N/C(=N\OC(=O)c1ccccc1)c1ccccn1,4.61 µM (active)
12,CN1CCc2cccc3c2C1Cc1ccc(O)c(O)c1-3 (stereo not given),inactive
13,O=C(Nc1cccc(O)c1)C(=O)Nc1ccccn1,20.6 µM (active)
14,O=C1CCc2cc(S(=O)(=O)Nc3ccc4ccccc4c3)ccc2N1,inactive
15,Cc1ccc(NS(=O)(=O)c2ccc3c(c2)CCCC(=O)N3)cc1C,inactive
16,O=C1CCc2cc(S(=O)(=O)Nc3ccc4c(c3)OCCO4)ccc2N1,inactive
17,O=[N+]([O-])c1cc2oc3c(c2c(C=NCc2ccccc2)c1O)CCCC3,inactive
18,O=C1c2ccccc2C(=O)N1c1ccncc1,inactive
19,Cc1cccc(OC2=NS(=O)(=O)c3ccccc32)c1,inactive
20,CC(C)CN=Cc1c(O)c([N+](=O)[O-])cc2oc3c(c12)CCCC3,inactive

row,Structure (SMILES),Potency
1,Nc1ccc2nc(-c3ccccc3)sc2c1,11.6 µM (active)
2,O=C1CCc2cc(S(=O)(=O)Nc3ccccc3Cl)ccc2N1,inactive
3,Fc1ccc(-c2nc3n(n2)Cc2ccccc2-3)cc1,7.3 µM (active)
4,COc1ccc2c(c1)c1ccc3c(c1n2C)C(=O)C=CC3=O,inactive
5,O=C(/C=C/Nc1ccccc1Br)c1ccccn1,13 µM (active)
6,O=C1c2ccccc2C(=O)N1Cc1ccccc1,inactive
7,O=C(Nc1ccc(N2CCOCC2)cc1)c1cn2ccccc2n1,6.51 µM (active)
8,O=S1(=O)N=C(Oc2ccccc2)c2ccccc21,inactive
9,Cc1ccc(NS(=O)(=O)c2ccc3c(c2)CCO3)cc1C,inactive
10,Cc1cc(N2C(=O)c3ccccc3C2=O)no1,inactive
11,O=C1CCc2cc(S(=O)(=O)Nc3ccc(-c4ccccc4)cc3)ccc2N1,inactive
12,CNc1cccc(S(=O)(=O)N2CCN(S(=O)(=O)c3ccc4c(c3)OCCO4)CC2)c1,inactive
13,O=C(/C=C/c1ccc2c(c1)OCO2)c1ccccn1,5.8 µM (active)
14,CC(C)(C)NC(=O)C(c1ccncc1)N(C(=O)Cn1nnc(-c2ccc(F)cc2)n1)c1ccccc1 (stereo not given),inactive
15,CC(=O)Nc1ccc(S(=O)(=O)Nc2ccc(C)c(C)c2)cc1,inactive
16,Cc1ccc(NS(=O)(=O)c2ccc3c(c2)NC(=O)CO3)cc1C,inactive
17,O=C1c2ccccc2C(=O)N1c1ccc2ncccc2c1,inactive
18,Brc1ccc(N=Nc2ccc3ccccc3n2)cc1,7.3 µM (active)
19,Cc1ccc(-c2nc3cnccn3c2Nc2ccc(C(C)C)cc2)o1,inactive
20,Nc1ncnc2c1ncn2C1OC(COP(=O)(O)O)C(O)C1O (stereo not given),4.61 µM (active)
